Laboratory results reported in PubChem BioAssay (NCI).
This is part of a sample that, as a whole, favours compounds with a hit. Of some 79,000 tested, about 15% had one in any assay. Activity calls are given as the source filed them. No stated cut-off is given here; in the data, active means growth inhibition above about 70%; inactive means the rest.

Columns and labels:
[1] = NCI Yeast Anticancer Drug Screen. Data for the rad52 strain (AID 147);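 further: 0% = growth of vehicle-treated control cultures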; conditions: S. cerevisiae rad52 mutant growth inhibition, active compounds read high
How it was run: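 Here a repair-compromised yeast strain receives each compound; its growth is then quantified and normalised to vehicle-only controls.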

[2] = NCI Yeast Anticancer Drug Screen. Data for the wt1 strain (AID 149);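 further: 0% = growth of vehicle-treated wt1 cultures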; conditions: S. cerevisiae wt1 strain (SPY 50644) growth inhibition, active compounds read high
How it was run: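 Using yeast strain wt1, compound-induced growth inhibition was determined against vehicle-treated cultures.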

[3] = NCI Yeast Anticancer Drug Screen. Data for the rad50EPP+ strain (AID 151);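 further: 0% = growth of vehicle-treated control cultures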; conditions: S. cerevisiae rad50 mutant strain, active compounds read high
How it was run: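 Read-out is yeast growth inhibition relative to vehicle; cells used were the rad50EPP+ strain.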

[4] = NCI Yeast Anticancer Drug Screen. Data for the mgt1 strain (AID 153); conditions: S. cerevisiae mgt1 mutant growth inhibition, active compounds read high
How it was run: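 Measured: inhibition of mgt1 yeast growth by compound, normalized to vehicle-treated cultures.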

[5] = NCI Yeast Anticancer Drug Screen. Data for the rad50 strain (AID 155);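 further: 0% = growth of vehicle-only cultures of the same strain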; conditions: S. cerevisiae rad50 strain growth inhibition, active compounds read high
How it was run: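 Relative growth inhibition (compound vs vehicle) was measured in yeast with a defined repair-gene alteration.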

[6] = NCI Yeast Anticancer Drug Screen. Data for the mec2-1 strain (AID 157); conditions: S. cerevisiae mec2-1 strain, active compounds read high
How it was run: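 Using mec2-1 yeast: add compound, measure growth, express inhibition versus vehicle-treated cultures.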

[7] = NCI Yeast Anticancer Drug Screen. Data for the rad14 strain (AID 159);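 further: 0% = growth of vehicle-treated control cultures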; conditions: S. cerevisiae rad14 strain growth inhibition, active compounds read high
How it was run: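 Screen for anticancer potential: a yeast strain altered in DNA damage repair is grown with compound, and reduced growth is quantified against vehicle controls.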

[8] = NCI Yeast Anticancer Drug Screen. Data for the sgs1 mgt1 strain (AID 161);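 further: 0% = growth of cultures given vehicle only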; conditions: S. cerevisiae sgs1 mgt1 strain, active compounds read high
How it was run: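 Yeast cells carrying a defined DNA-repair defect were exposed to test compounds. Growth inhibition was measured relative to vehicle-treated controls.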

[9] = NCI Yeast Anticancer Drug Screen. Data for the CLN2oe strain (AID 163);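 further: 0% = growth of vehicle-only control cultures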; conditions: S. cerevisiae CLN2oe strain, active compounds read high
How it was run: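 Whole-cell yeast growth assay. A strain engineered for altered cell-cycle control received compound, and inhibition relative to vehicle-treated cultures was recorded.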

[10] = NCI Yeast Anticancer Drug Screen. Data for the bub3 strain (AID 167); conditions: S. cerevisiae bub3 mutant strain, active compounds read high
How it was run: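 Screening used yeast with an engineered genetic alteration affecting cell cycle control. Compound-exposed cultures were compared with vehicle cultures, and reduced growth was taken as inhibition.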

[11] = NCI Yeast Anticancer Drug Screen. Data for the mlh1 strain (AID 171);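 further: 0% = growth of vehicle-treated control cultures of the same strain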; conditions: S. cerevisiae mlh1 strain growth inhibition, active compounds read high
How it was run: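 A yeast strain with a defined genetic lesion serves as the test organism. Cultures receive compound or vehicle, and growth is measured.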

[12] = NCI Yeast Anticancer Drug Screen. Data for the sgs1 strain (AID 173);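 further: 0% = growth of vehicle-only control cultures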; conditions: S. cerevisiae sgs1 mutant, active compounds read high
How it was run: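 A genetically defined yeast mutant is incubated with the test compound, and its growth is compared to that of the same strain given vehicle.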

[13] = NCI Yeast Anticancer Drug Screen. Data for the mlh1 rad18 strain (AID 175); conditions: S. cerevisiae mlh1 rad18 strain growth inhibition, active compounds read high
How it was run: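 Steps: expose repair-defective yeast to compound; measure growth; express inhibition against vehicle-treated controls.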

[14] = NCI Yeast Anticancer Drug Screen. Data for the rad18 strain (AID 177); conditions: S. cerevisiae rad18 mutant growth inhibition, active compounds read high
How it was run: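 Measured value is growth inhibition of a yeast strain bearing a DNA repair alteration, referenced to vehicle-treated cells.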

[15] = NCI Yeast Anticancer Drug Screen. Data for the cln2 rad14 strain (AID 165);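 further: 0% = growth equal to vehicle treated cultures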; conditions: S. cerevisiae cln2 rad14 strain, active compounds read high
How it was run: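 Yeast strain cln2 rad14, bearing defects in cell cycle control and DNA repair, serves as the test system; values reflect growth inhibition compared with vehicle.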

[16] = NCI Yeast Anticancer Drug Screen. Data for the wt2 strain (AID 169);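 further: 0% = growth of vehicle-treated yeast cultures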; conditions: S. cerevisiae wt2 strain growth inhibition, active compounds read high
How it was run: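 Treated yeast vs. vehicle-treated yeast: growth inhibition determined.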

[17] = at 5.0 µM (retest, dose inferred, filed as 0.5)
[18] = at 50.0 µM (retest, dose inferred, filed as 5.0)

Measured: growth inhibition

CCOC(=O)Nc1ccc(C)c(NC(=O)OCC)c1
active: [5]; [18] 80% | [10]; [18] 76% | [13]; [18] 78% | [14]; at 100.0 µM 82%
inactive: [1]; at 1.2 µM 3% | [1]; at 3.7 µM 8% | [1]; at 11.0 µM 15% | [1]; at 33.0 µM 21% | [1]; at 100.0 µM 23% | [2]; at 1.2 µM 6% | [2]; at 3.7 µM 13% | [2]; at 11.0 µM 12% | [2]; at 33.0 µM 15% | [2]; at 100.0 µM 17% | [3]; at 1.2 µM 4% | [3]; at 3.7 µM 8% | [3]; at 11.0 µM 19% | [3]; at 33.0 µM 34% | [3]; at 100.0 µM 47% | [4]; at 1.2 µM 3% | [4]; at 3.7 µM 9% | [4]; at 11.0 µM 12% | [4]; at 33.0 µM 12% | [4]; at 100.0 µM 16% | [5]; at 1.2 µM 5% | [5]; at 3.7 µM 6% | [5]; [17] 22% | [5]; at 11.0 µM 16% | [5]; at 33.0 µM 19% | [5]; at 50.0 µM -1.75% | [5]; at 100.0 µM 26% | [6]; at 1.2 µM 4% | [6]; at 3.7 µM 8% | [6]; [17] -2% | [6]; at 11.0 µM 11% | [6]; at 33.0 µM 19% | [6]; [18] 14% | [6]; at 50.0 µM 6% | [6]; at 100.0 µM 20% | [7]; at 1.2 µM 3% | [7]; at 3.7 µM 7% | [7]; at 11.0 µM 10% | [7]; at 33.0 µM 15% | [7]; at 100.0 µM 21% | [8]; [17] 11% | [8]; [18] 57% | [8]; at 50.0 µM 4.65% | [9]; at 1.2 µM 9% | [9]; at 3.7 µM 13% | [9]; at 11.0 µM 23% | [9]; at 33.0 µM 23% | [9]; at 100.0 µM 23% | [10]; at 1.2 µM 2% | [10]; at 3.7 µM 8% | [10]; [17] 35% | [10]; at 11.0 µM 7% | [10]; at 33.0 µM 13% | [10]; at 50.0 µM 14.3% | [10]; at 100.0 µM 13% | [11]; at 1.2 µM 3% | [11]; at 3.7 µM 8% | [11]; at 11.0 µM 14% | [11]; at 33.0 µM 19% | [11]; at 100.0 µM 23% | [12]; at 1.2 µM 3% | [12]; at 3.7 µM 6% | [12]; at 11.0 µM 12% | [12]; at 33.0 µM 20% | [12]; at 100.0 µM 30% | [13]; [17] 34% | [13]; at 50.0 µM 8.35% | [14]; at 1.2 µM 8% | [14]; at 3.7 µM 14% | [14]; at 11.0 µM 30% | [14]; at 33.0 µM 61%

COc1ccc2c(c1)CCCC(Br)C2=O (stereo not drawn)
active: [1]; at 100.0 µM 98% | [2]; at 100.0 µM 98% | [3]; at 100.0 µM 97% | [4]; at 33.0 µM 78% | [4]; at 100.0 µM 98% | [5]; at 33.0 µM 70% | [5]; at 100.0 µM 98% | [6]; at 33.0 µM 71% | [6]; [18] 78% | [6]; at 50.0 µM 86.2% | [6]; at 100.0 µM 97% | [8]; [18] 90% | [8]; at 50.0 µM 88.3% | [9]; at 100.0 µM 96% | [10]; [18] 97% | [10]; at 50.0 µM 90.1% | [10]; at 100.0 µM 97% | [16]; at 100.0 µM 98% | [11]; at 33.0 µM 78% | [11]; at 100.0 µM 98% | [12]; at 33.0 µM 74% | [12]; at 100.0 µM 99% | [13]; [18] 73% | [13]; at 50.0 µM 92.4% | [14]; at 33.0 µM 87% | [14]; at 100.0 µM 99%
inactive: [1]; at 1.2 µM 12% | [1]; at 3.7 µM 17% | [1]; at 11.0 µM 27% | [1]; at 33.0 µM 64% | [2]; at 1.2 µM 14% | [2]; at 3.7 µM 0% | [2]; at 11.0 µM 17% | [2]; at 33.0 µM 51% | [3]; at 1.2 µM 5% | [3]; at 3.7 µM 28% | [3]; at 11.0 µM 30% | [3]; at 33.0 µM 67% | [4]; at 1.2 µM 26% | [4]; at 3.7 µM 23% | [4]; at 11.0 µM 36% | [5]; at 1.2 µM 30% | [5]; at 3.7 µM 28% | [5]; [17] 11% | [5]; at 11.0 µM 31% | [5]; [18] 48% | [5]; at 50.0 µM 37.4% | [6]; at 1.2 µM 38% | [6]; at 3.7 µM 41% | [6]; [17] -13% | [6]; at 11.0 µM 54% | [8]; [17] 17% | [9]; at 1.2 µM 1% | [9]; at 3.7 µM 11% | [9]; at 11.0 µM -9% | [9]; at 33.0 µM 45% | [15]; [17] 39% | [15]; [18] 59% | [15]; at 50.0 µM 34.3% | [10]; at 1.2 µM -7% | [10]; at 3.7 µM -10% | [10]; [17] -12% | [10]; at 11.0 µM -4% | [10]; at 33.0 µM 50% | [16]; at 1.2 µM -41% | [16]; at 3.7 µM -53% | [16]; at 11.0 µM -22% | [16]; at 33.0 µM 60% | [11]; at 1.2 µM 26% | [11]; at 3.7 µM 23% | [11]; at 11.0 µM 36% | [12]; at 1.2 µM 34% | [12]; at 3.7 µM 43% | [12]; at 11.0 µM 35% | [13]; [17] 6% | [14]; at 1.2 µM 32% | [14]; at 3.7 µM 45% | [14]; at 11.0 µM 54%
